In ChEMBL document CHEMBL4513216, “Probing the Open Global Health Chemical Diversity Library for Multistage-Active Starting Points for Next-Generation Antimalarials” (ACS Infect Dis, 2020):
The whole screen tested about 69,000 compounds, of which about 8,600 (12%) showed an effect of 50% or more. What follows is part of a selection rich in strong results, with near analogues and random picks from the rest.

The compounds below were run on Plasmodium berghei (assay: Screen against P. berghei liver stage (PbLuc), transformed with Luciferase, at 10uM). Conditions: tested at 10 uM.
Assay type: functional, HepG2

| SMILES | INHIBITION [%] |
| --- | --- |
| Clc1cccc(Cl)c1-c1nnc(CNCCn2cccn2)o1 | -48.4 |
| Clc1ccc2cccnc2c1CN1CCCC1Cn1cncn1 (stereo not given) | 66.2 |
| CNS(=O)(=O)CC(=O)N(Cc1ccsc1)c1ccccc1 | -2.69 |
| CC(C)NC(=O)C(c1ccccc1)N1CCn2c(nnc2C2CC2)C1 (stereo not given) | 50.4 |
| Cc1cc(N2CCOCC2)ccc1NC(C)c1nc(C(C)(C)C)no1 (stereo not given) | 14.9 |
| CCC(C#N)NC(=O)c1cc(Br)c2c(c1)OCCO2 (stereo not given) | -36.1 |
| CCOc1ccccc1N(C)Cc1nccn1C | 52.6 |
| N#Cc1ccc(OCC(O)CN2CCN(c3nccs3)CC2)cc1 (stereo not given) | 87.6 |
| CC(NC(=O)CSCC(N)=O)c1ccccc1Oc1ccccc1 (stereo not given) | 71.4 |
| COCCN1CCC(NCc2ccc(C#N)cc2)C1 (stereo not given) | 57.4 |
| CCc1nc2c(N3CCC4(CC3)CNC(=O)C4)ncnc2o1 | 9.91 |
| Cn1ncc2c1NC(=O)CC2c1cccs1 (stereo not given) | -3.77 |
| CCCS(=O)(=O)N1C[C@@H](OCc2ccncc2)[C@H]2OCCC[C@H]21 | -7.2 |
| O=S(=O)(CCc1ccccc1Cl)CC(O)CO (stereo not given) | 35.7 |
| O=C(O)CC1COCCN1Cc1ccccc1OCCc1ccccc1 (stereo not given) | 1.95 |
| CC(NC(=O)COc1ccccc1Cl)c1nnc2n1CCC2 (stereo not given) | -40.7 |
| CN(CC1CCCCO1)c1ncnc2cc(F)ccc12 (stereo not given) | 4.68 |
| Cc1cccc(C(=O)N2CCCC(c3noc(C)n3)C2)n1 (stereo not given) | 4.71 |
| CC(=O)N(Cc1ncc(C)o1)C1CCN(CCOc2ccccc2)C1 (stereo not given) | 8.31 |
| CCN(Cc1ncc(C(C)(C)C)o1)Cc1ccccc1C | 53.3 |
| Cc1nc(N(C)C)nc(C)c1NC(=O)c1ccccc1F | 64.3 |
| O=C(CN(CC(O)c1ccc(F)cc1)C1CC1)NC(C1CC1)C1CC1 (stereo not given) | 45.7 |

| SMILES | INHIBITION [%] |
| --- | --- |
| O=C(c1cc(=O)c(OCc2ccccc2F)co1)N1CCSCC1 | 21.5 |
| CC(c1ccco1)N(C(=O)CNc1ccc(C#N)cc1)C1CC1 (stereo not given) | 21.5 |
| Cc1cc(C)c(CNC(=O)C2COc3ccccc3C2)c(=O)[nH]1 (stereo not given) | 32.9 |
| COCCCNC(=O)Nc1cccc(Cl)c1-n1cccn1 | -31.5 |
| Cc1nc(C2CCCN2Cc2ccc(S(=O)(=O)N(C)C)o2)no1 (stereo not given) | 22.3 |
| O=C(COc1ccc2c(c1)OCC2O)NCc1ccco1 (stereo not given) | 10.6 |
| Cc1cccc(CS(=O)(=O)c2nnc(N3CCOCC3)s2)c1 | 0 |
| O=C(NCCn1ccc(-c2ccncc2)n1)c1ccncc1 | 26.4 |
| Fc1cccc(C2CCCN2Cc2nnnn2C2CC2)c1 (stereo not given) | 31.1 |
| O=C(NCCc1ccc(Cl)s1)NCc1nnc2n1CCCC2 | 21 |
| CCn1cnnc1CNC(=O)N1CCN(c2ccccc2O)CC1 | 36.1 |
| CC(C(=O)N(C)Cc1noc(C2CCC2)n1)N1CCc2ccccc2C1 (stereo not given) | 25.8 |
| Cc1c(Cl)c(C(=O)NCc2ccc(F)cc2)nn1C | -6.18 |
| Cc1nc(CN2CCC3(CCCN(Cc4ccncc4)C3)C2=O)cs1 (stereo not given) | -36.9 |
| O=C1COC2(CCN(C(=O)C3CC=CC3)CC2)CN1Cc1cccnc1 | -3.24 |
| Cc1cc(C)n2ncc(CN3CCC(n4cc(CCO)nn4)CC3)c2n1 | 58.6 |
| Cc1cccc(OCCN2CCN(Cc3cnn(CCO)c3)CC2)c1 | 32.9 |
| O=C(Nc1cccnc1)C1=NN(c2ccccc2)C(=O)CN1 | -141 |
| CCO[C@H]1C[C@@H](O)C12CCN(C1CCN(c3ccccc3)CC1)CC2 | 25.8 |
| CCOCCCC(=O)NS(=O)(=O)c1ccc(C)s1 | 11.3 |
| O=C1COc2cccc(OCc3ccccn3)c2N1 | 12.3 |
| c1ncn(Cc2cn3c(n2)CN(CC2CCCC2)CC3)n1 | -16.9 |

| SMILES | INHIBITION [%] |
| --- | --- |
| CN(Cc1cnn(C)c1)C(=O)Nc1cccnc1-n1cccn1 | -24.9 |
| Cc1ncc(C(=O)N2CCCC(n3nc(C)nc3C)C2)c(C(C)C)n1 (stereo not given) | -3.15 |
| Cc1cccc(N2CCN(C(=O)c3c(C)nn(C)c3C)CC2)c1C | 54.8 |
| CCOCCN1CCN(CC(=O)N2CCCC2)CC1CC (stereo not given) | 31.9 |
| CC(C)c1nc2n(n1)CC(NCc1nnc(C(C)C)o1)CC2 (stereo not given) | 18.9 |
| COCCn1ccnc1C1CCCN(C(=O)CSc2nnc(C)o2)C1 (stereo not given) | 20.9 |
| Cc1ccc(NC2CCCN(Cc3ccc(Cl)cc3)C2)nn1 (stereo not given) | -20 |
| O=c1[nH]c(CCN2CCCC2Cn2cccn2)nc2ccccc12 (stereo not given) | 14.4 |
| c1nc2c(c(N3CCOC(Cn4cncn4)C3)n1)CCC2 (stereo not given) | -26.9 |
| O=C(CSc1ccncc1)N1C[C@@H]2CC[C@H]1CN(Cc1cccnc1)C2 | 9.54 |
| NCC1CCC(C(NC(=O)CC2CCCC2)c2ccccn2)CC1 (stereo not given) | 1.11 |
| COc1ccc(C(C(=O)O)N(C)Cc2ccon2)cc1Cl (stereo not given) | -23.5 |
| COc1cccc2ccc(CN3CCN(c4ncccn4)CC3)nc12 | 39.8 |
| O=C(c1ccc(S(=O)(=O)N2CCSCC2)cc1)N1CCCCCC1 | 24.2 |
| CN(C)C(=O)CN(C)C(=O)c1cnc(Cc2ccc(F)cc2)s1 | 2.37 |
| Cn1cc(C(=O)Nc2cc(F)ccc2OCC2CCCO2)ccc1=O (stereo not given) | 13.6 |
| C[C@@H]1CN(Cc2cc(C3CCCCC3)no2)CC[C@@]1(O)C1CC1 | 63.3 |
| Cc1ccc(CN2CCc3c(nnn3C)C2COCc2ccccc2)s1 (stereo not given) | 59.3 |
| Cc1cc(NCCSc2nccn2C)n2ncnc2n1 | 18.2 |
| O=C(NCc1nccn1CCc1ccccc1)NCC1CCC1 | 44.5 |
| CN(C)S(=O)(=O)N1CCCC(c2ccncn2)C1 (stereo not given) | 25.6 |
